As a reminder, the Inhibition is the change of the read-out against control, counted positive when it falls.

For part of these data: Potency and affinity values are given separately.

For 27 molecules, Inhibition results are on record in ChEMBL document CHEMBL4296182, “CO-ADD screening of NIH NCI Diversity Set V”.

One experiment deals with Staphylococcus aureus. Kind of experiment: Antibacterial activity against Staphylococcus aureus MRSA ATCC 43300 (CO-ADD:GP_020); MIC in CAMBH media using NBS plates, by Resazurin F(560/590). Type of experiment: functional. The settings on record: Concentration 20 uM, ASSAY_TEST Inhibition of Bacterial Growth, detection method Resazurin, Fluorescence (ex560/em590), MEDIA CAMHB, plate type 384well, CORNING #3640, time 18 hr. Background: Alamar Blue is a resazurin reagent that responds to reducing activity.

The next experiment has as its system Acinetobacter baumannii. The experiment in a line: Antibacterial activity against Acinetobacter baumannii ATCC 19606 (CO-ADD:GN_034); MIC in CAMBH media using NBS plates, by Resazurin F(560/590). The class given is functional. To be noted: Concentration 20 uM, ASSAY_TEST Inhibition of Bacterial Growth, detection method Resazurin, Fluorescence (ex560/em590), MEDIA CAMHB, plate type 384well, CORNING #3640, time 18 hr.

The subject of the next experiment is Escherichia coli. The experiment in a line: Antibacterial activity against Escherichia coli ATCC 25922 (CO-ADD:GN_001); MIC in CAMBH media using NBS plates, by Resazurin F(560/590). Type of experiment: functional. The settings on record: Concentration 20 uM, ASSAY_TEST Inhibition of Bacterial Growth, detection method Resazurin, Fluorescence (ex560/em590), MEDIA CAMHB, plate type 384well, CORNING #3640, time 18 hr.

A further experiment concerns Klebsiella pneumoniae. The settings on record: Concentration 20 uM; ASSAY_TEST Inhibition of Bacterial Growth; detection method Absorption (OD600); MEDIA CAMHB; plate type 384well; NBS; CORNING #3640; time 18 hr.
A further experiment concerns Candida albicans. The settings on record: 20 µM.
Another experiment has as its system Cryptococcus neoformans. To be noted: Concentration 20 uM; ASSAY_TEST Inhibition of Fungal Growth; detection method Resazurin; Absorption (OD600-OD570); plate type 384well; NBS; CORNING #3640.

As for `O=C(Nc1ccc(F)cc1)Oc1cccnc1O`, the Inhibition in the experiment on Staphylococcus aureus was 10.32%; with Acinetobacter baumannii, 2.12%; in the experiment on Escherichia coli, 1.72%; in the experiment on Klebsiella pneumoniae it was 11.14%; in the experiment on Candida albicans it was 5.85%; in the experiment with Cryptococcus neoformans, -4.36%.
In the case of `c1cncc(C2Nc3cccc4cccc(c34)N2)c1`, the Inhibition with Staphylococcus aureus is -23.65%; in the experiment with Acinetobacter baumannii, -11.45%; in the experiment on Escherichia coli, -11.57%; with Klebsiella pneumoniae it was 4.78%; in the experiment with Candida albicans, 10.3%; in the experiment on Cryptococcus neoformans, 30.98%.
For the molecule `FCCN(CCF)c1cccc(Cl)c1`, the Inhibition in the experiment on Staphylococcus aureus was 3.32%; with Acinetobacter baumannii, -11.77%; in the experiment with Escherichia coli, 4.68%; with Klebsiella pneumoniae, 20.4%; with Candida albicans, 0.87%; in the experiment on Cryptococcus neoformans, -7.02%.
For `COC(=O)c1nc(-c2ccc3c(n2)C(=O)C(N)=C(OC)C3=O)c(N)c(-c2ccc(OC)c(OC)c2O)c1C`, the Inhibition with Staphylococcus aureus is -0.84%; with Acinetobacter baumannii it was -9.1%; with Escherichia coli it was 8.8%; in the experiment on Klebsiella pneumoniae, 8.38%; in the experiment on Candida albicans, -0.15%; in the experiment with Cryptococcus neoformans, 0.31%.
Regarding `O=C(NCCCN1CC1)Nc1cccc2ccccc12`, the Inhibition is -3.04% in the experiment with Staphylococcus aureus; 12.11% in the experiment on Acinetobacter baumannii; -2.13% with Escherichia coli; 20.16% in the experiment with Klebsiella pneumoniae; 1.47% in the experiment with Candida albicans; 1.2% in the experiment on Cryptococcus neoformans.
As for `O=c1nc(C(F)(F)C(F)(F)C(F)(F)F)[nH]o1`, the Inhibition was 8.37% in the experiment with Staphylococcus aureus; 8.1% in the experiment with Acinetobacter baumannii; -1.78% in the experiment on Escherichia coli; 12.08% with Klebsiella pneumoniae; 3.43% in the experiment with Candida albicans; -2.86% in the experiment on Cryptococcus neoformans.
For `CC(=O)Nc1cc([As](=O)(O)O)ccc1O` [ACETARSONE], the Inhibition in the experiment on Staphylococcus aureus is 12.71%; in the experiment with Acinetobacter baumannii it was 13.01%; with Escherichia coli it was 0.28%; in the experiment on Klebsiella pneumoniae, 16.86%; in the experiment with Candida albicans, 1.06%; in the experiment with Cryptococcus neoformans, -8.45%.
As to `O=C(OC1CCCCC1)c1ccccc1C(=O)OC1CCCCC1`, the Inhibition in the experiment with Staphylococcus aureus is -2.45%; with Acinetobacter baumannii, -19.72%; with Escherichia coli, -0.16%; in the experiment with Klebsiella pneumoniae, 3.51%; with Candida albicans, 7.38%; with Cryptococcus neoformans it was -2.99%.
For `COc1ccc(CCNC2(C#N)CCCCC2)cc1OC`, the Inhibition with Staphylococcus aureus was 2.96%; with Acinetobacter baumannii it was -11.77%; with Escherichia coli, 4.72%; in the experiment on Klebsiella pneumoniae, 9.13%; with Candida albicans, 2.4%; in the experiment on Cryptococcus neoformans it was -6.07%.
In the case of `O=C(NC(=O)c1c(F)cccc1F)Nc1cc(Cl)c(F)c(Cl)c1F` [TEFLUBENZURON], the Inhibition with Staphylococcus aureus is 1.58%; in the experiment on Acinetobacter baumannii, -16.27%; in the experiment on Escherichia coli it was 15.1%; in the experiment on Klebsiella pneumoniae, 2.21%; with Candida albicans it was -1.38%; in the experiment with Cryptococcus neoformans, -2.13%.
In the case of `O=c1cccc2n1C[C@H]1C[C@@H]2CN2CCCC[C@@H]12`, the Inhibition was 6.92% with Staphylococcus aureus; -12.51% in the experiment on Acinetobacter baumannii; 5.34% in the experiment on Escherichia coli; 8.7% with Klebsiella pneumoniae; -0.36% in the experiment on Candida albicans; -3.93% in the experiment with Cryptococcus neoformans.
Consider `N#CC12CNCC1CN=N2` (configuration not stated), for which the Inhibition in the experiment on Staphylococcus aureus was 10.47%; with Acinetobacter baumannii, 1.05%; in the experiment with Escherichia coli it was -13.15%; in the experiment on Klebsiella pneumoniae it was 8.95%; in the experiment with Candida albicans, 1.04%; in the experiment on Cryptococcus neoformans, 19.07%.
Consider `C/C=C(/C)C(=O)O[C@H]1CCN2CC=C(COC(=O)[C@@](O)([C@H](C)OC)C(C)(C)O)[C@H]12`, for which the Inhibition with Staphylococcus aureus is 10.77%; in the experiment on Acinetobacter baumannii it was -8.86%; with Escherichia coli it was 10.49%; in the experiment with Klebsiella pneumoniae it was 12.46%; in the experiment with Candida albicans, -1.68%; in the experiment on Cryptococcus neoformans it was -5.72%.
As for `O=C1N(c2nncs2)CCN1[N+](=O)[O-]`, the Inhibition is 11.64% with Staphylococcus aureus; 7.25% in the experiment on Acinetobacter baumannii; 7.74% with Escherichia coli; 10.14% with Klebsiella pneumoniae; 2.04% with Candida albicans; -14.15% in the experiment on Cryptococcus neoformans.
On to `C1CC2NCCC3NCCC(N1)N32` (configuration not stated), for which the Inhibition is 9.55% with Staphylococcus aureus; -9.44% in the experiment on Acinetobacter baumannii; 11.78% in the experiment on Escherichia coli; 14.06% in the experiment with Klebsiella pneumoniae; -0.83% with Candida albicans; -3.22% in the experiment with Cryptococcus neoformans.
On to `COc1cc(OC)cc(C2(C#N)CCN(C)CC2)c1`, for which the Inhibition with Staphylococcus aureus was 3.06%; in the experiment with Acinetobacter baumannii, 10.25%; with Escherichia coli it was -15.21%; with Klebsiella pneumoniae, 17.67%; in the experiment with Candida albicans, 8.63%; in the experiment on Cryptococcus neoformans, 25.01%.
As for `CCN(CC)c1ccc(C=C2C(=O)NC(=S)NC2=O)cc1`, the Inhibition in the experiment on Staphylococcus aureus is -20.45%; in the experiment on Acinetobacter baumannii, -4.05%; in the experiment on Escherichia coli it was -18.35%; in the experiment on Klebsiella pneumoniae, 3.93%; with Candida albicans, 19.4%; in the experiment with Cryptococcus neoformans, 12.5%.
For the molecule `NC(=O)c1ccc(C(=O)Nc2ccc([As](=O)(O)O)cc2)cc1`, the Inhibition was 11.66% in the experiment on Staphylococcus aureus; 7.33% in the experiment on Acinetobacter baumannii; 15.44% with Escherichia coli; 11.59% in the experiment on Klebsiella pneumoniae; -0.15% in the experiment with Candida albicans; -8.21% with Cryptococcus neoformans.
Turning to `C=CCCC1(C2=CCCCC2)C(=O)NC(=O)NC1=O`, the Inhibition in the experiment on Staphylococcus aureus is 0.11%; with Acinetobacter baumannii, -12.21%; in the experiment with Escherichia coli, 7.91%; with Klebsiella pneumoniae it was 12.33%; in the experiment on Candida albicans, 3.67%; in the experiment with Cryptococcus neoformans, -8.53%.
With `ClC1=C(Cl)C(Cl)=C(Cl)C1=C/C=C/c1ccccc1`, the Inhibition in the experiment with Staphylococcus aureus is -15.24%; in the experiment with Acinetobacter baumannii it was -5.13%; in the experiment on Escherichia coli it was -15.65%; with Klebsiella pneumoniae, 6.7%; with Candida albicans it was 5.69%; with Cryptococcus neoformans, 2.88%.
Turning to `Cc1cc(OCCN2CC2)c2ccccc2n1`, the Inhibition with Staphylococcus aureus was 14.36%; in the experiment with Acinetobacter baumannii, -8.46%; with Escherichia coli it was 11.83%; in the experiment on Klebsiella pneumoniae, 5.11%; in the experiment on Candida albicans, -2.14%; with Cryptococcus neoformans, -8.85%.
In the case of `CN1CCCC1c1ccc(O)nc1` (configuration not stated), the Inhibition was 23.44% in the experiment on Staphylococcus aureus; -7.12% in the experiment on Acinetobacter baumannii; 16.87% in the experiment with Escherichia coli; 15.46% with Klebsiella pneumoniae; -1.49% in the experiment with Candida albicans; -7.69% with Cryptococcus neoformans.
Consider `COc1ccc2c(c1)C13CCN(C)C(C2)C1CCC1(C3)OCCO1` (configuration not stated), for which the Inhibition is -3.64% with Staphylococcus aureus; 10.92% in the experiment with Acinetobacter baumannii; 9.14% in the experiment with Escherichia coli; 10.59% with Klebsiella pneumoniae; 2.14% in the experiment on Candida albicans; -7.98% with Cryptococcus neoformans.
As for `CC(CC(C#N)(c1ccccc1)c1ccccc1)N1CCCCC1` (configuration not stated), the Inhibition was -22.27% with Staphylococcus aureus; -8.26% in the experiment with Acinetobacter baumannii; -18.71% in the experiment with Escherichia coli; 1.48% with Klebsiella pneumoniae; 0.01% in the experiment on Candida albicans; 28.3% with Cryptococcus neoformans.
As to `CCCC(=O)N(C)C1=Nc2ccc(Cl)cc2C(c2ccccc2)=[N+]([O-])C1`, the Inhibition in the experiment on Staphylococcus aureus is 11.96%; with Acinetobacter baumannii, 1.65%; with Escherichia coli, -7.17%; in the experiment with Klebsiella pneumoniae it was 24.44%; in the experiment on Candida albicans, 4.49%; in the experiment on Cryptococcus neoformans it was -4.22%.
Regarding `CN1C2CCC1[C@@H](COC(=O)c1ccccc1)[C@@H](O)C2` (some centres not stated), the Inhibition in the experiment with Staphylococcus aureus is 0.35%; with Acinetobacter baumannii, 15.38%; with Escherichia coli, -10.56%; in the experiment with Klebsiella pneumoniae, 17.19%; with Candida albicans it was 4.47%; in the experiment with Cryptococcus neoformans, -7.25%.
In the case of `COc1cc2c(cc1O)CC1c3c(cc(O)c(OC)c3-2)CCN1C` (configuration not stated), the Inhibition is 8.78% in the experiment on Staphylococcus aureus; -19.02% in the experiment on Acinetobacter baumannii; 10.6% in the experiment with Escherichia coli; 7.6% with Klebsiella pneumoniae; -2.23% in the experiment with Candida albicans; -8.59% with Cryptococcus neoformans.
